# Reference: PubChem BioAssay (Tox21)
# Inconclusive results are not listed. Where a call stands in place of a potency, no number is given. Active and inactive are the calls of the source. Calls follow the shape of the full dose curve. Where a SMILES comes first, the peptide text is derived from it. [ ]: non-standard residue; d: D form. pGlu = O=C1CC[C@@H](C(=O)O)N1
# Test: qHTS assay to identify small molecule antagonists of the sonic hedgehog signaling (Shh) pathway (AID 1259369); also: nearly all actives have a fitted effect of over 45% in size
# Settings: NIH/3T3 Gli1-Luc reporter, Shh antagonist, luminescence 24 h; series mostly up to 92.4 µM
# In short: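 Luminescence readout: firefly Luc under Gli1 response element in 3T3Gli1-Luc cells (NIH/3T3 clone). Antagonist mode, stimulation by conditioned medium; compound exposure 24hr at 37 C, 5% CO2.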
row,SMILES,Potency
1,CC1(C)OC[C@@H](COC(=O)CCc2ccc(OC[C@@H](O)CNCCNC(=O)N3CCOCC3)cc2)O1,inactive
2,CCC(C(=O)NC(=O)NC(C)=O)c1ccccc1 (configuration not stated),inactive
3,CC(C)(N)C#N,inactive
4,CN1C(C)(C)CC(O)CC1(C)C,inactive
5,O=C(c1ccccc1)C1(O)CCCCC1,inactive
6,[O-][n+]1cccc(CO)c1,inactive
7,CCNC(=O)[C@@H]1CCCN1C(=O)[C@H](CCCN=C(N)N)NC(=O)[C@H](CC(C)C)NC(=O)CNC(=O)[C@H](Cc1ccc(O)cc1)NC(=O)[C@H](CO)NC(=O)[C@H](Cc1c[nH]c2ccccc12)NC(=O)[C@H](Cc1cnc[nH]1)NC(=O)[C@@H]1CCC(=O)N1 ([pGlu]HWSYGLRP-NHEt),inactive
8,CC(C)CC(C)(N)C#N (configuration not stated),inactive
9,O=C(O)CCSCCC(=O)O,inactive
10,CC(COc1ccccc1)NN (configuration not stated),inactive
11,C=CC(=O)OCCCl,inactive
12,NS(=O)(=O)Cc1noc2ccccc12,inactive
13,CCNS(=O)(=O)c1ccc(C)cc1,inactive
14,CC(=O)NC(=O)c1ccccc1O,inactive
15,OCCCCCO,inactive
16,O=C(CO)[C@@H](O)[C@H](O)[C@H](O)CO,inactive
17,C=CC(C)(CCC=C(C)C)OC(=O)CC (configuration not stated),inactive
18,CN(C)[C@@H]1C(=O)C(C(=O)NCN2CCCC2)=C(O)[C@@]2(O)C(=O)C3=C(O)c4c(O)cccc4[C@@](C)(O)C3C[C@@H]12 (some centres not stated),inactive
19,Clc1cc(Cl)cc(Cl)c1,inactive
20,O=C1CCCCCCCCCCCCCCO1,inactive
21,CCCO[Si](OCCC)(OCCC)OCCC,inactive
22,C=COCC1CCC(COC=C)CC1 (configuration not stated),inactive
